Bioassay records as filed in PubChem BioAssay.
An excerpt weighted towards active compounds, which were near 1.8% of everything screened.
NPR1 activator – GC-A (human) enzyme activation; P16066; HEK293 GC-A cells, cGMP TR-FRET, EC30 ANP; 0% at EC30 ANP, 100% saturating ANP; activation, % at 10 µM; actives 0.14% (n = 370,000); AID 1671463; in the data active = activation above about 40%
GC-B act – GC-B (human) receptor activation | P20594 | HEK293-GC-B cells, CNP EC30, cGMP TR-FRET; 0% at EC30 CNP, 100% saturating CNP | activation, % at 10 µM | actives 0.11% (n = 370,000) | AID 1920062;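 active = activation at 10 µM reaching about 35% in either raw or pattern-adjusted values, limit read from the data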
bovine MsrA act – bovine methionine sulfoxide reductase A activation. purified bovine MsrA, absorbance read-out. AID 602163. activation, % at 10.6 µM. actives 0.3% (n = 360,000); in the data active = activation above about 7.5%
m5-HT2A agonist – mouse HTR2A agonism via beta-arrestin recruitment; P35363; CHO-K1 mHTR2A beta-arrestin complementation, luminescence; percent of 30 µM serotonin response; activation, % at 7.6 µM; actives 0.66% (n = 360,000); AID 624169;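 active = activation above a run cutoff, the mean activation of all tested compounds plus 3 SD, cut at about 14% in these data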
Target sequence (P35363 whole entry, looked up): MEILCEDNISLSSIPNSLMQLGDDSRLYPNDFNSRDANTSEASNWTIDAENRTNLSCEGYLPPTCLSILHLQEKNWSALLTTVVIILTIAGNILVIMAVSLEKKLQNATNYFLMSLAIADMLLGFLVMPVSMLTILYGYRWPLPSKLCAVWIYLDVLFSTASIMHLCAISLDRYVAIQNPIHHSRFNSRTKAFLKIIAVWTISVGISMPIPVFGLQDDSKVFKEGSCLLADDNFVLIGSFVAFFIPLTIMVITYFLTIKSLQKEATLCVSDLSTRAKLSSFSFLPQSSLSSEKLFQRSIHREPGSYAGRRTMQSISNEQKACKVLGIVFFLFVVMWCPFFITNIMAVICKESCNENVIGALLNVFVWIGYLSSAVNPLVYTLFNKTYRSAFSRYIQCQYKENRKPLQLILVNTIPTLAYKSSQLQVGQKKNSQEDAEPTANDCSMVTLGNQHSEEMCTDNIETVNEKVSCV
MsrA inh – bovine MsrA inhibition. inhibition, % at 15.5 µM. AID 651718. actives 0.75% (n = 360,000). purified bovine MsrA, absorbance read-out
MsrA inh confirm – confirmation of bovine MsrA inhibitors | actives 41% (n = 2,300) | inhibition, % at 15.5 µM | shares compounds with MsrA inh | purified bovine MsrA, absorbance read-out;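 also: coupled to thioredoxin reductase with NADPH and selenocystamine and DMSO as substrate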
Numbers stand for hits; . = inactive; / = not tested or not shown. Rule as the data show it, unless noted: active = inhibition above about 4.5%; inactive = the rest.

SMILES	NPR1 activator	GC-B act	bovine MsrA act	m5-HT2A agonist	MsrA inh	MsrA inh confirm
CN(C)c1ccc(/C=C(\NC(=O)c2ccccc2)C(=O)N/N=C/c2ccc(C(=O)O)cc2)cc1	.	.	.	.	5.7	5.4
Cc1ccn2c(C(=O)N/N=C\c3cccs3)c(C)nc2c1	.	.	.	.	7.4	5.8
COc1ccc(Cl)cc1S(=O)(=O)N1CCCc2ccccc21	.	.	.	.	.	/
Cc1cc(/C=C(/C#N)C(=O)O)c(C)n1CCC(C)C	.	.	.	.	4.8	.
Fc1ccc2cnc(-c3ccsc3)cc2c1	.	.	/	/	.	/
CO[C@H]([C@H](C)/C=C/N(C)C=O)[C@@H](C)C(=O)CC[C@H](C)[C@H](O)[C@H](C)[C@H]1OC(=O)/C=C/C(C)=C/C[C@H](O)C[C@@H]2C=CC[C@@H](C[C@H](OC)[C@@H](CO)[C@@H](OC)C[C@@H](OC)[C@@H]1C)O2	.	.	/	/	/	/
Cc1cc(C)cc(OC[C@@H](O)CN2CCC(C(O)(c3ccccc3)c3ccccc3)CC2)c1	.	.	/	/	/	/
Cc1ccccc1CN1CCCCC(NC(=O)Nc2cccc([N+](=O)[O-])c2)C1=O (stereo not given)	.	.	/	/	/	/
CCCC(=O)OC12CCCN(C1)/C(=C/c1ccc(OC)cc1)C2 (stereo not given)	.	.	/	/	/	/
CN1[C@H](Cc2ccccc2)COc2cc(N3CCSCC3)ccc2S1(=O)=O	.	.	/	/	/	/
CC(=O)OCC(=O)Nc1ccc(N=Nc2ccccc2)cc1	.	.	.	.	5.9	.
COC(=O)CC1CCc2cc(C)cc(C(=O)CC(C)C)c2O1 (stereo not given)	.	.	/	/	/	/
O=C(/C=C/c1cccs1)Nc1nncs1	.	.	.	.	5.9	.
O=C1C[C@@H](c2ccccc2)N=C2N(CC3CC3)C/C(=C/c3ccccc3)N12	.	.	/	/	/	/
N#CC(=Nc1cccc(F)c1)C1=C(O)c2ccccc2C1=O	.	.	.	.	5.2	.
CSc1ccc(/C=N/NC(=O)c2ccc(O)cc2)cc1	.	.	.	.	7.9	5.8
O=C1C=CC(=O)N1c1ccc(O)cc1	.	.	.	.	.	/
COc1ccccc1C=C1CCc2ccccc2C1=O	.	.	.	.	.	/
CCN(CC)c1ccc(NC(=O)c2cc3c(C)nn(-c4ccccc4)c3s2)cc1	.	.	/	/	/	/
CCn1c(SCC(=O)NCC2CCCO2)nnc1-c1c[nH]c2ccccc12 (stereo not given)	.	.	.	.	.	/
COc1ccc(-c2cc(C(F)(F)F)nc(N)n2)cc1	.	.	.	.	.	/
O=C1N=C(N2C=CC(=C3C=CNC=C3)C=C2)/C(=C/N=NC(=O)c2ccccc2O)S1	.	.	.	.	5.8	6.6
CCCCCCCCN1C(=O)[C@@H](CC(=O)NCc2ccccc2)C[C@@]2(C(=O)OC)C1=C[C@H](C(C)C)O[C@@H]2C1CC1	.	.	/	/	/	/
CC(C)(C)c1ccc(-c2nnc(SCC(=O)Nc3ccc4c(c3)OCCO4)n2-c2ccc(Cl)cc2)cc1	.	.	/	/	/	/
CN(C)c1ccc(/C=N/NC(=O)CCCO)cc1	.	.	.	.	5.9	.
SMILES	NPR1 activator	GC-B act	bovine MsrA act	m5-HT2A agonist	MsrA inh	MsrA inh confirm
COc1ccc(/C=N/N2C(=N)SCC2=O)cc1	.	.	.	.	6.3	.
COCc1cc(Sc2ccc(Cl)cc2)nc(-c2ccccc2)n1	.	.	.	.	.	/
COc1ccc(C=CC(=O)c2ccc(OC)c(OC)c2)cc1O	.	.	.	.	4.7	.
Cc1ccsc1/C=N\NC(=O)c1cc(C(C)(C)C)[nH]n1	.	.	.	.	5.3	.
CCCc1nc(SCC(=O)O)c2sc(=S)n(-c3ccccc3)c2n1	.	.	.	.	4.7	4.8
COC(=O)[C@H](Cc1ccccc1)NC(=O)[C@H]1O[C@@H](n2cnc3c(=O)[nH]c(N)nc32)[C@H](O)[C@@H]1O	.	.	/	/	.	/
N#C/C(=C(/O)c1ccco1)c1nc2ccccc2[nH]1	.	.	.	.	7.2	4.6
C(=N\Nc1ccccn1)/c1cccnc1	.	.	.	.	5.6	.
O=C(CN1C(=O)S/C(=C\C=C\c2ccccc2)C1=O)Nc1ccc(C(=O)O)cc1	.	.	.	.	6.6	.
CC(=O)C1=C(O)C(=O)N(Cc2cccnc2)C1c1ccccc1 (stereo not given)	.	.	.	.	6.4	.
CCCCN(C)C(=O)CN1C(=O)C2CCCCN2C(=O)c2ccccc21 (stereo not given)	.	.	/	/	/	/
CC(C)(C)c1ccc(S(=O)(=O)N2CCC(C(=O)NCCC3=CCCCC3)CC2)cc1	.	.	/	/	/	/
CCOc1cc(/C=N/N=C2/NC(=O)C(CC(=O)O)S2)ccc1OCc1ccccc1Cl (stereo not given)	.	.	.	.	6.8	4.8
CC(=NNC(=O)CSc1nnc(-c2ccccc2)n1-c1ccccc1)c1cccc([N+](=O)[O-])c1	.	.	/	/	/	/
Cc1noc(C)c1NC(=O)Nc1ccc2c(c1)C(=O)N(C)[C@H]1CC[C@H](CC(=O)NCc3ccc(Cl)cc3)O[C@@H]1CO2	.	.	/	/	/	/
COc1cc(C(=O)NCC(=O)N/N=C/c2ccco2)cc(OC)c1OC	.	.	.	.	.	/
N#CC(C(=O)c1ccco1)c1ccccn1 (stereo not given)	.	.	.	.	5.9	.
COC(=O)c1cc(-c2ccc(OC)c(OC)c2)c(=O)n2c1CCC2	.	.	/	/	/	/
CC(=O)NS(=O)(=O)c1ccc(NC(=O)/C=C/c2ccco2)cc1	.	.	.	.	6.0	7.2
Cc1cc(/C=C(\C#N)C(=O)O)c(C)n1CC1CCCO1 (stereo not given)	.	.	.	.	5.2	6.2
COc1cc(/C=N/N=C2/C(=O)Nc3ccccc32)ccc1O	.	.	.	.	4.9	.
Nc1nc2nccc(-c3ccc(Cl)cc3)n2n1	.	.	.	.	5.2	.
O=C(CN1C(=O)S/C(=C/C=C/c2ccccc2)C1=O)Nc1ccc(C(=O)O)cc1	.	.	.	.	5.3	5.8
COc1ccc2c(c1)C[C@@H]1CC(C)(C)CN1S2(=O)=O	.	.	/	/	/	/
COc1cc(/C=N/Nc2cc(C)nc(NS(=O)(=O)c3ccc(C)cc3)n2)ccc1O	.	.	.	.	5.5	5.7
SMILES	NPR1 activator	GC-B act	bovine MsrA act	m5-HT2A agonist	MsrA inh	MsrA inh confirm
O=C(O)c1ccc(N/N=C/c2ccc(F)c(F)c2)cc1	.	.	.	.	7.9	5.9
O=C(/C=C/c1cccs1)Nc1scc(-c2ccccc2)c1C(=O)O	.	.	.	.	11.3	5.6
O=C(/C=C/c1cccs1)Nc1nc(-c2ccccc2)cs1	.	.	.	.	.	/
N#CC1=C(N)Oc2ccc3ccc(O)cc3c2C1c1cccnc1 (stereo not given)	.	.	.	.	6.7	6.6
C=CCc1c(C)nc(C)nc1N/N=C/c1ccc(N(C)C)cc1	.	.	.	.	6.8	5.0
COC(=O)C1CC(Cl)CN1c1ncc(C(F)(F)F)cc1Cl (stereo not given)	.	.	.	.	5.1	.
Nc1ccc2nc(-c3cccnc3)[nH]c2c1	.	.	.	.	.	/
